The structures appear in SMILES notation. The whole screen tested about 320,000 compounds, of which about 1,300 (0.41%) were called active. About 3% were inconclusive and are not listed. How the calls were made is not given here. Not all results are given here. Entries with a potency or affinity are not part of this list.

Broadly, the inhibition is the relative decrease from the control value, in per cent.

A short description of the assay: growth inhibition of non-replicating M. tuberculosis (AID 488890).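 Further: plate controls were DMSO cells for no effect and high antibiotic wells for full effect.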 The note with it: Mycobacterium tuberculosis non-replicating, at 25 µM, stronger effect = higher value.
For `Cc1ccc(C(=O)NCC(=O)Nc2ccc(F)c(F)c2F)cc1`, the inhibition was -13.1%.

For `O=C(Cn1nnc(-c2ccccc2)n1)NNC(=O)c1ccco1`, the inhibition came out at 67.8%.

As to `Cc1ccc(C(=O)N/N=C\c2ccc(OC(=O)c3cccs3)cc2)cn1`, the inhibition was -8.9%.

With `O=C(N/N=C\c1ccc(OC(=O)c2ccco2)cc1)c1ccc(Cl)cc1`, the inhibition amounted to 78.6%.

With `COc1cc(/C=N/Nc2ccc(Cl)c(C(=O)O)c2)ccc1OC(=O)c1ccccc1F`, the inhibition was 39%.

Take `O=C(N/N=C/c1ccc(OC(=O)c2ccco2)cc1)c1ccncc1`: the inhibition turned out to be 69%.

With `COc1cc(/C=N/NC(=O)C(N)=O)ccc1OC(=O)c1cccs1`, the inhibition was -4.85%.

In the case of `COc1ccc(C(=O)Oc2ccc(/C=N/Nc3ccc(Cl)c(C(=O)O)c3)cc2OC)cc1`, the inhibition came out at 12.6%.

Consider `COc1cc(/C=N/NC(N)=O)ccc1OC(=O)c1cccs1`, for which the inhibition came to 2.79%.

Take `O=C(N/N=C\c1ccc(OC(=O)c2cccs2)cc1)c1ccc(Cl)cc1`: the inhibition came to 52.2%.

`COc1ccc(C2CC(C(F)(F)F)n3ncc(C(=O)O)c3N2)cc1OC` (configuration not stated): the inhibition was -8.85%.

On to `COc1cc(OC)cc(C(=O)NC(=S)N2C[C@H]3C[C@H](C2)c2cccc(=O)n2C3)c1`, for which the inhibition was -9.19%.

For `CN(CC(=O)NCc1cccnc1)S(=O)(=O)c1ccc(F)cc1`, the inhibition is -7.08%.

`COc1ccc(/C=N/NC(=O)c2ccccc2OCc2ccccc2)c(OC)c1`: the inhibition is 32%.

Take `C/C(=N\NC(=O)Cc1ccc([N+](=O)[O-])cc1)c1cccnc1`: the inhibition was -2.22%.

As to `Cc1cc(C(=O)NNC(=O)c2cccs2)c(C)o1`, the inhibition is 5.92%.

Take `COc1ccccc1C(=O)Nc1ccc(S(=O)(=O)Nc2nccs2)cc1`: the inhibition is 16%.

Take `COc1cccc(C2C(C#N)=C(N)SC(c3ccccc3)C2[N+](=O)[O-])c1` (configuration not stated): the inhibition is 20.5%.

With `Cc1ccccc1C1=NC(c2ccc(F)cc2F)ON1` (configuration not stated), the inhibition came out at 8.21%.

With `O=C(NCCCN1CCOCC1)c1ccccc1-c1ccccc1`, the inhibition was 3.82%.

Turning to `CSc1ccccc1NC(=O)c1cc(C)on1`, the inhibition amounted to 1.57%.

In the case of `COc1cc(C(=O)Nc2nc(OC)c(-c3ccccc3)c(OC)n2)cc(OC)c1OC`, the inhibition was -16.2%.

For `CCOc1cc(/C=N/NC(=O)COc2ccc(C)cc2)ccc1OC(=O)c1cccs1`, the inhibition was 48.1%.

As to `COc1cc(/C=N/NC(=O)CNC(=O)c2ccccc2)ccc1OC(=O)c1cccs1`, the inhibition was 39.5%.

With `COc1cc(/C=N/NC(=O)COc2ccccc2C)ccc1OC(=O)c1cccs1`, the inhibition was 30.8%.

On to `COc1cc(/C=N/NC(=O)c2ccncc2)ccc1OC(=O)c1cc(OC)c(OC)c(OC)c1`, for which the inhibition was 52.1%.

On to `CCOc1cc(/C=N/NC(=O)COc2ccccc2C)ccc1OC(=O)c1cccs1`, for which the inhibition worked out at 9.01%.

`COc1ccc(/C=N/NC(=O)c2ccc(Br)cc2)cc1CN1CCOCC1`: the inhibition is -2.91%.

As for `COc1ccc(/C=N/NC(=O)c2cccnc2)cc1CN1CCOCC1`, the inhibition was 8.75%.

As for `COc1cc(/C=N\NC(=O)c2ccc(C)nc2)ccc1OC(=O)c1cccc(F)c1`, the inhibition is -1.23%.

For the compound `COc1cc2[nH]c(=O)n(CCC(=O)NCCC(C)C)c(=O)c2cc1OC`, the inhibition is -11%.

As for `O=C(NCCC1CCCCN1S(=O)(=O)c1cccs1)C(=O)NCc1ccccc1` (configuration not stated), the inhibition was determined as 10.3%.

On to `CC1(C)CC(=O)C=C(/C=C/c2ccccc2)C1`, for which the inhibition is -7.3%.

For the compound `COc1ccc(CN(C)C(=O)c2ccc(NS(=O)(=O)c3ccc4[nH]c(=O)[nH]c4c3)cc2)c(OC)c1OC`, the inhibition is 35.7%.

As for `O=C(N/N=C/C(Br)=C/c1ccccc1)c1ccccc1F`, the inhibition turned out to be 49.9%.

Regarding `O=C(c1cc(S(=O)(=O)N2CCC3(CC2)OCCO3)ccc1F)N1CCC2(CC1)OCCO2`, the inhibition is -5.64%.

In the case of `CCOCC(=O)OCC(=O)NC12CC3CC(CC(C3)C1)C2`, the inhibition is -7.93%.

Regarding `CCOC(=O)N1CCN(C(=O)NC23CC4CC(CC(C4)C2)C3)CC1`, the inhibition is -9.51%.

With `CCCN1CCN(S(=O)(=O)c2ccc(-n3cnnn3)cc2)CC1`, the inhibition amounted to 0.97%.

For `COc1ccc(CCNC(=O)C2CCCN(S(=O)(=O)N3CCCCCC3)C2)cc1OC` (configuration not stated), the inhibition was determined as 14.5%.

In the case of `CCOc1ccc(/C=C/C(=O)N(CC)CC(=O)Nc2ccc3c(c2)OCCO3)cc1OC`, the inhibition came to 13.6%.

As to `COc1ccc(N2CCN(Cc3nc4cc(Cl)ccc4c(=O)[nH]3)CC2)cc1`, the inhibition stood at 0.72%.

Regarding `CCCn1nnnc1NCc1ccc(N(C)C)cc1`, the inhibition was 2.84%.

As for `CCCn1nnnc1NCc1ccc(F)cc1`, the inhibition was 24.5%.

On to `CC(C)c1ccc(CNc2nnnn2C)cc1`, for which the inhibition was determined as 44.6%.

On to `CCCn1nnnc1NCc1ccc(OC)cc1`, for which the inhibition is 37%.

As to `CN(Cc1ccccc1)C(=O)COC(=O)C1CCN(S(=O)(=O)c2ccc(Cl)c(C(F)(F)F)c2)CC1`, the inhibition is -14.1%.

Consider `CC1CCN(C(=O)C2CCC(CNc3c(N4CCCCC4)c(=O)c3=O)CC2)CC1` (configuration not stated), for which the inhibition came to 15.8%.

As to `COc1ccc(-c2nn(-c3ccccc3F)cc2CNCCn2nc(C)cc2C)cc1`, the inhibition came to 52.6%.

As for `O=Cc1cn(-c2ccccc2)nc1-c1ccc(F)cc1`, the inhibition is 1.85%.

Turning to `Cc1ccc(-n2cc(CNCCN3CCOC3=O)c(-c3ccc(F)cc3)n2)cc1`, the inhibition was found to be 26.6%.

For `OCc1cn(-c2ccccc2)nc1-c1ccc(-c2nn(-c3ccccc3)cc2CO)cc1`, the inhibition is -3.64%.

As for `O=C(c1ccc2oc(Cc3ccc(Cl)cc3)nc2c1)N1CC[C@H](O)C1`, the inhibition is -2.21%.

On to `CC#CCN(Cc1ccco1)C(=O)c1ccc(OC2CCN(Cc3ccccn3)CC2)cc1`, for which the inhibition is 10.1%.

As to `COc1ccc(/C=C(/C#N)C(=O)Nc2cccnc2)cc1OC`, the inhibition is -2.65%.

For the compound `C#CCOCCOCCOCCNc1nc(N2CCN(C(=O)C([C@@H](C)CC)n3cc(C(N)CC(C)C)nn3)CC2)nc(N2CCN(C(=O)[C@H](CCC(=O)O)n3cc(C(N)CC(C)C)nn3)CC2)n1` (some centres not stated), the inhibition is -10.1%.

In the case of `Cc1ccccc1N=C(NO)c1nonc1N`, the inhibition is -6.6%.

As to `O=C(O)c1ccc(Cl)c(S(=O)(=O)Nc2cccc(C(=O)Nc3cccc(C(F)(F)F)c3)c2)c1`, the inhibition stood at 26.6%.

Turning to `COc1cc(C=Nc2c(C)cc(C)cc2C)ccc1OC(C)=O`, the inhibition is -9.04%.

Regarding `COc1cc(SC)ccc1C(=O)Nc1cccc(S(=O)(=O)NC2=NCCC2)c1`, the inhibition was 24.7%.

On to `O=c1c2cc(F)ccc2sn1-c1ccccc1`, for which the inhibition stood at 20.9%.

`Cc1ccc(C)c(-n2sc3ccc(F)cc3c2=O)c1`: the inhibition is -21.9%.

Turning to `Cc1ccc(S(=O)(=O)N2CCC(=O)N(C(CO)C(C)C)CC2)cc1` (configuration not stated), the inhibition is -0.84%.

`Cc1ccc(C(=O)c2ccc(C(F)(F)F)cc2)cc1`: the inhibition is 23.7%.

On to `CC(O)C(=O)N/N=C/c1ccccc1C(=O)O` (configuration not stated), for which the inhibition was -1.19%.

Take `COc1ccc2[nH]c3c(Cl)ncnc3c2c1`: the inhibition was found to be 66.1%.

For the compound `COc1ccc2c(c1)[nH]c1c(C)nccc12`, the inhibition came to 0.33%.

Take `COc1ccc(NC(=O)C2CCCN(C(=O)c3ccc(Cl)cc3)C2)cc1Cl` (configuration not stated): the inhibition was determined as 5.35%.

As to `CCOc1ccc(CNC(=O)Cn2ccc3cc(S(=O)(=O)N4CCCC4)ccc32)cc1`, the inhibition is 9.09%.

Regarding `CC(NC(=O)Cc1ccsc1)c1ccc(F)cc1` (configuration not stated), the inhibition came out at 3.93%.

Take `COc1ccc(Br)c(C(=O)N2CCN(S(=O)(=O)/C=C/c3ccccc3)CC2)c1`: the inhibition amounted to 17.6%.

Regarding `CCc1ccc(N2CC(C(=O)Nc3ccc(S(=O)(=O)NCC4CCCO4)cc3)CC2=O)cc1` (configuration not stated), the inhibition was -5.44%.

In the case of `CC1(C)CC(=O)C(=Cc2cn(-c3ccccc3)nc2-c2ccccc2)C(=O)C1`, the inhibition is 44.3%.

With `Cc1nc2ccccc2c(=O)n1/N=C/c1cn(-c2ccccc2)nc1-c1cccs1`, the inhibition is 3.43%.

For the compound `O=C(N/N=C/c1cn(-c2ccccc2)nc1-c1cccs1)c1ccccc1F`, the inhibition is 3.19%.

For `O=Cc1cn(-c2ccccc2)nc1-c1ccccc1`, the inhibition was -1.35%.

For `NC(=O)N/N=C/c1cn(-c2ccccc2)nc1-c1cccs1`, the inhibition was 8.14%.

For `S=c1[nH]nc(-c2cccs2)n1/N=C/c1cn(-c2ccccc2)nc1-c1cccs1`, the inhibition is -1.62%.

In the case of `Cc1ccc(/C=C2\SC(=S)N(CCC(=O)Nc3cccnc3)C2=O)cc1`, the inhibition is 2.99%.

`Cc1ccc(CN2CC(C(=O)N3CCN(c4ccccc4O)CC3)CC2=O)cc1` (configuration not stated): the inhibition is 5.09%.

`COc1ccc2cc3cc(C(=O)N4CCN(c5ccccn5)CC4)oc3nc2c1`: the inhibition was determined as 15.3%.

On to `CCOc1cc(/C=C/C(=O)N(CC)CC(=O)NCc2cccs2)cc(Cl)c1OC`, for which the inhibition amounted to 11.9%.

As for `COc1ccccc1Cn1nnc2c(=O)[nH]c(C3CCN(C(=O)c4ccccc4Cl)CC3)nc21`, the inhibition amounted to 33.2%.

On to `CC(=O)Nc1ccc(-c2csc(NC(=O)CCNC(=O)c3ccco3)n2)cc1`, for which the inhibition turned out to be 1.09%.

Regarding `O=C(COC(=O)CCS(=O)(=O)c1ccc(Cl)cc1)NCCc1ccc(Cl)cc1Cl`, the inhibition came to 21.4%.

Take `COC(=O)c1ccc(Cn2cc(C(F)(F)F)ccc2=O)cc1`: the inhibition came to 69.9%.

Turning to `COC(=O)c1cc(Br)c(=O)n(Cc2ccc(C(=O)O)cc2)c1`, the inhibition is -0.84%.

Consider `C[C@H](CO)N1C[C@H](C)[C@@H](CN(C)C(=O)NC2CCCCC2)Oc2c(NC(=O)Cc3ccccc3)cccc2C1=O`, for which the inhibition is 17.9%.

On to `CN(CC(=O)Nc1ccc(F)c(F)c1)S(=O)(=O)c1cccs1`, for which the inhibition was determined as 2.99%.

Regarding `CCN(C[C@H]1N[C@@](C)(C(=O)OC)[C@H]2C(=O)N(C)C(=O)[C@@H]12)S(=O)(=O)c1ccc(OC)cc1`, the inhibition is 9.25%.

On to `COC(=O)COc1cc(Cl)c(C=O)cc1OC`, for which the inhibition was determined as 65.7%.

As for `CCC(CC)NC(=O)COc1ccc(OC)cc1C=O`, the inhibition was -3.52%.

As for `COC(=O)COc1ccccc1/C=C1/NC(=O)NC1=O`, the inhibition was determined as 5%.

In the case of `COC(=O)COc1ccccc1C(N)=O`, the inhibition was 2.19%.

Take `COc1cccc(OC)c1C(=O)Nc1ccccc1C(=O)N1CCCCCC1`: the inhibition was found to be 1.4%.

On to `NC(=O)CCN(C(=O)c1cccc(S(=O)(=O)N2CCc3ccccc32)c1)c1ccccc1`, for which the inhibition was 24.7%.

Consider `COc1ccc(OCC(=O)Nc2ccncc2)cc1`, for which the inhibition was 67%.

`C/C(=N\NC(=O)COc1ccc2ccccc2c1)c1cccs1`: the inhibition was 1.6%.

As to `CCOc1ccc(S(=O)(=O)N(C)c2ccc(OCC(=O)Nc3nccs3)cc2)cc1`, the inhibition came to 20.7%.

In the case of `CCOc1ccc(CC(=O)Nc2nccs2)cc1`, the inhibition turned out to be 3.37%.

Regarding `COc1cccc(OCC(=O)NNC(=O)c2cccs2)c1`, the inhibition is 88.2%.

Take `O=C(COc1ccccc1)Nc1ccncc1`: the inhibition is 49.4%.

For `O=C(COc1ccccc1)Nc1nccs1`, the inhibition turned out to be 50.5%.

For the compound `O=C(COc1ccc2ccc(=O)oc2c1)Nc1nccs1`, the inhibition came out at 9.82%.

As to `CCc1cccc(OCC(=O)Nc2c[nH]c(=O)[nH]c2=O)c1`, the inhibition is -17.2%.

As for `COc1ccc(N2CC(NS(=O)(=O)c3cccs3)CC2=O)cc1` (configuration not stated), the inhibition was -13.6%.

As for `CCOc1ccc(NC(=O)CSc2nnc(C(C)C)n2CC)cc1`, the inhibition was found to be 11.7%.
